Records with an inconclusive call do not appear. The source made the active and inactive calls. Unless noted, no cut-off is given here; in the data, nearly all actives have AC50 up to about 26 µM.
Key:
[1] = viability loss in pontine glioma line – cell-based, SU-DIPG-XVII, MIPE5.0, CellTiter-Glo, qHTS, dose response (AID 1347060); conditions: CellTiter-Glo ATP luminescence;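 for AC50: cells exposed to compound for 48 hours before viability readout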
[2] = viability loss in pontine glioma line – cell-based, SU-DIPG-XIII, MIPE5.0, CellTiter-Glo, qHTS, dose response (AID 1347064; cut-off not given, nearly all actives have AC50 up to about 23 µM;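 for AC50: cells exposed to compound for 48 hours before the viability read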); conditions: CellTiter-Glo ATP luminescence
[3] = viability loss in pontine glioma line – cell-based, SU-DIPG-XXV, MIPE5.0, CellTiter-Glo, qHTS, dose response (AID 1347065); conditions: CellTiter-Glo ATP luminescence;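 note: cells exposed to compound for 48 hours before ATP readout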
[4] = JHH-DIPG-1 glioma cell viability, MIPE5.0 library, CellTiter-Glo luminescence, qHTS (AID 1347067); conditions: JHH-DIPG-1 glioma viability, CellTiter-Glo ATP luminescence;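 note: cells exposed to compound for 48 hours before readout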
[5] = growth inhibition of DIPG cells – cell-based, MIPE5.0 library, qHTS (AID 1347068; cut-off not given, nearly all actives have IC50 up to about 30 µM;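 for IC50: cells exposed to compound for 48 hours before viability readout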); conditions: SU-DIPG-XXV viability

COc1cc2c(Oc3ccc4[nH]c(C)cc4c3F)ccnc2cc1OCC1(N)CC1
active: AC50 [1] 3320 nM | AC50 [2] 2950 nM | AC50 [3] 2950 nM | AC50 [4] 5900 nM | IC50 [5] 16600 nM

COc1cccc2c1C(=O)c1c(O)c3c(c(O)c1C2=O)C[C@@](O)(/C(CO)=N/NC(=O)CCCCCN1C(=O)C=CC1=O)C[C@@H]3O[C@H]1C[C@H](N)[C@H](O)[C@H](C)O1
active: AC50 [1] 1050 nM | AC50 [2] 4680 nM | AC50 [3] 14800 nM | AC50 [4] 2950 nM | IC50 [5] 18600 nM

COc1ccc(S(=O)(=O)Nc2cc(-c3csc(C#N)c3)ccc2C)cc1
active: AC50 [1] 74.2 nM | AC50 [2] 166 nM | AC50 [3] 148 nM | AC50 [4] 93.4 nM | IC50 [5] 263 nM

CN(C)CCNC(=O)COc1c2cccc1Cc1cccc(c1OCC(=O)NCCN(C)C)Cc1cccc(c1OCC(=O)NCCN(C)C)Cc1cccc(c1OCC(=O)NCCN(C)C)C2
inactive: outcome [1] | outcome [2] | outcome [3] | outcome [4] | outcome [5]

CC(C)c1c(-c2ccccc2)nc2c(C#N)c[nH]n2c1=O
inactive: outcome [1] | outcome [2] | outcome [3] | outcome [4] | outcome [5]

C=CC(=O)N1CC[C@@H](Oc2nc(Nc3ccc(N4CCC(N5CCN(C)CC5)CC4)cc3)c(C(N)=O)nc2CC)C1
active: AC50 [1] 1150 nM | AC50 [2] 811 nM | AC50 [3] 910 nM | AC50 [4] 2290 nM | IC50 [5] 4560 nM

Nc1cc(C(F)(F)F)c(-c2nc(N3CCOCC3)nc(N3CCOCC3)n2)cn1
active: AC50 [1] 2350 nM | AC50 [2] 3720 nM | AC50 [3] 742 nM | AC50 [4] 2350 nM | IC50 [5] 1860 nM

COc1cc(C(=O)NC2CCN(C)CC2)c(F)cc1Nc1ncc2c(n1)N(C1CCCC1)CC(F)(F)C(=O)N2C
active: AC50 [1] 93.4 nM | AC50 [2] 1860 nM | AC50 [3] 118 nM | AC50 [4] 20900 nM | IC50 [5] 4170 nM

CC(=O)N[C@H]1CSSC[C@@H](C(N)=O)NC(=O)[C@H](C(C)C)NC(=O)[C@H](C)NC(=O)[C@H](Cc2cnc[nH]2)NC1=O
inactive: outcome [1] | outcome [2] | outcome [3] | outcome [4] | outcome [5]

COC(=O)N1CC2(CC2)C[C@H](C(=O)NO)[C@H]1C(=O)N1CCN(c2ccccc2)CC1
inactive: outcome [1] | outcome [2] | outcome [3] | outcome [4] | outcome [5]

CC(C)(C)C(=O)N1N=CC[C@H]1c1ccccc1
inactive: outcome [1] | outcome [2] | outcome [3] | outcome [4] | outcome [5]

O=C(NCC(=O)N1CCCC1)Nc1ccc2cnccc2c1
inactive: outcome [1] | outcome [2] | outcome [3] | outcome [4] | outcome [5]

O=C(O)CNC(=O)c1ncc(-c2cccc(Cl)c2)cc1O
inactive: outcome [1] | outcome [2] | outcome [3] | outcome [4] | outcome [5]

CCNC(=O)C#Cc1ccc2c(C(=Nc3ccc(CN(C)C)cc3)c3ccccc3)c(O)[nH]c2c1
active: AC50 [1] 162 nM | AC50 [2] 574 nM | AC50 [3] 72.3 nM | AC50 [4] 288 nM | IC50 [5] 811 nM

O=C(O)CNC(=O)c1nc(Cl)c2ccccc2c1O
inactive: outcome [1] | outcome [2] | outcome [3] | outcome [4] | outcome [5]

Reference: PubChem BioAssay
